CSC inhib: cancer stem cell inhibition; cancer stem cell-like cells viability, luminescence; inhibition, % at 7.5 µM; hit rate 1.1% among 300,000; AID 2717; in the data active = inhibition above about 75%; tested in HMLE shEcad cells
Beta cell apopt: blocks beta cell apoptosis; protection from apoptosis, % (test concentration not listed); hit rate 0.8% among 300,000; AID 435005; INS-1E cytokine-induced death, ATP luminescence, 48 h; percent of positive-control rescue, neutral wells zero;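 active = Every replicate reaches about 75%, or at least half do and their mean reaches it too, limit read from the data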;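 also: 0% = cytokine-treated negative control wells and 100% = positive control rescue; higher means more ATP so stronger rescue from cytokine killing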
MPTP inh: permeability transition pore inhibition; inhibition, % at 10 µM; hit rate 1.4% among 360,000; isolated mouse mitochondria, Ca2+ swelling absorbance, 30 min;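 active = inhibition of 50% or more, scaled per plate between neutral and stimulator controls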;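 also: 0% = DMSO wells given calcium and 100% = 1 mM EGTA wells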
Mdm2-MdmX inh: inhibitors of human Mdm2/MdmX interaction | hit rate 3% among 330,000 | AID 485346 | SaOS-2 split-luciferase Mdm2/MdmX complementation, luminescence | O15151+Q00987 | inhibition, % at 8 µM;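 active = inhibition of at least 50% at 8 µM in the primary screen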
NR3A LBD binder: modulators (binders) of human NR3A ligand-binding domain. NR3A LBD differential scanning fluorimetry, Tm shift; 0% = protein alone, 100% = glycine-bound protein. Tm shift relative to glycine control, % at 25 µM. hit rate 2.5% among 340,000. AID 1259313;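 active = melting temperature shift of at least 10% of the positive control shift, at one fixed dose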
Gli-Sufu block: blocks Gli-Sufu signaling in a luciferase reporter | Sufu-KO-LIGHT fibroblasts, Gli luciferase reporter luminescence | inhibition, % at 5 µM | hit rate 0.74% among 340,000 | AID 588413;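 active = inhibition above about 55%, limit read from the data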;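 also: 0% = DMSO-treated cells and 100% = wells with medium but no cells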
Mdm2-MdmX conf: confirmation of human Mdm2/MdmX interaction inhibitors; shares compounds with Mdm2-MdmX inh; Mdm2-MdmX binding, luminescent assay; inhibition, % at 8 µM; hit rate 55% among 10,000; AID 489028; in the data active = inhibition above about 40%
FLuc counter: full-length luciferase inhibition in Mdm2/MdmX counter-screen | hit rate 77% among 6,200 | shares compounds with Mdm2-MdmX inh | SaOS-2 full-length luciferase counterscreen, luminescence | inhibition, % at 8 µM;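 active = mean inhibition at 8 µM reaching about 37%, which flags the compound as non-specific, limit read from the data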;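 also: p53-null SaOS-2 cells with luciferase driven by a doxycycline-inducible promoter; compound on cells about two nights before reading with doxycycline added after day one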
The depositor's hits bear a star; / = no result given. Only some compounds are listed: those with a hit (about 6.6% of all), similar ones and a draw of the others.

SMILES	CSC inhib	Beta cell apopt	MPTP inh	Mdm2-MdmX inh	NR3A LBD binder	Gli-Sufu block	Mdm2-MdmX conf	FLuc counter
COc1ccc(/C=C/c2ccc3cccc(O)c3n2)c(OC)c1OC	73	31	1	100*	3	-7	18	/
Cc1ccc(Cl)cc1Nc1nc(-c2sc(NC(=O)c3ccco3)nc2C)cs1	63	-14	1	81*	-6	-11	32	/
COC(=O)c1cc(=O)n(Cc2ccc3c(c2)OCO3)c(=Nc2ccc(F)cc2)s1	43	1	0	57*	-1	0	31	/
Cc1nn(C)c(C)c1S(=O)(=O)N(CC(=O)Nc1nccs1)c1ccc(C(C)C)cc1	/	/	-2	11	0	-1	/	/
CC(OC(=O)C1=COCCO1)C(=O)Nc1ccc(Cl)cn1 (stereo unspecified)	-1	/	0	9	-1	1	/	/
CCCC(=O)NC(c1ccc(C(C)C)cc1)c1ccc2cccnc2c1O (stereo unspecified)	99*	/	1	80*	2	/	88*	21
O=C(NC(=S)Nc1ccccc1OC(F)F)c1ccc2c(c1)OCO2	-7	6	2	21	0	-16	/	/
CC(C)CC(C(=O)NC(C)(C)C)N(CC1CCCO1)C(=O)c1snc(C(N)=O)c1N (stereo unspecified)	4	/	-1	-1	0	1	/	/
S=C(NNc1ccc2ccccc2c1)NC1CCCCC1	/	-6	4	64*	-5	4	55*	34
Cc1ccc(CNC(=O)CSc2nc3c(sc4ccccc43)c(=O)n2CCCN2CCCC2)cc1	17	-2	1	51*	-1	19	48*	42*
Cc1ccc(Nc2n[nH]c(C)c2[N+](=O)[O-])cc1	-3	11	1	-66	2	-63	/	/
NS(=O)(=O)c1ccc(O)c(NC(=O)c2ccc([N+](=O)[O-])o2)c1	12	-15	1	2	1	2	/	/
CCOc1cc(/C=C2\CN(CC)C/C(=C\c3ccc(O)c(OCC)c3)C2=O)ccc1O	/	/	5	96*	/	-2	97*	57*
CCC(=NCCc1c(C)[nH]c2ccc(C)cc12)C1=C(O)CC(c2ccccc2)CC1=O (stereo unspecified)	72	15	1	67*	-6	46	61*	70*
COC(=O)C1(C(=O)OC)Cc2ccccc2N(S(=O)(=O)c2ccc(C)cc2)C1CC(C)=O (stereo unspecified)	/	/	-2	/	/	/	/	/
CCN(CC)CCNC(=O)C1CCN(S(=O)(=O)c2c(C)noc2/C=C/c2ccccc2F)CC1	-6	5	-1	56*	-1	9	24	/
O=C(NC(=S)NCc1ccccc1)c1ccc2c(c1)OCO2	55	4	-1	5	0	-11	/	/
Cc1ccc2sc(NNC(=O)c3cc(-c4cccs4)nc4ccccc34)nc2c1C	38	/	/	/	/	/	/	/
Cc1ccc(-n2nc3c(N4CCC(C(=O)NCCc5cccs5)CC4)nnc(C)c3c2C)cc1	14	7	-2	55*	-5	27	37	89*
O=C(c1cc([N+](=O)[O-])ccc1N1CCOCC1)N1CCN(c2ccccc2)CC1	/	53	0	58*	/	/	77*	95*
CC1=NN(c2ccccc2)C(=O)/C1=C/C=C/c1ccccc1	84*	/	3	65*	-8	-15	52*	49*
O=C(CC1C[C@H](C(=O)N2CCCCC2)[C@@]2(CCc3ccccc3)c3[nH]c4ccccc4c3CCN2C1=O)NCc1ccco1 (stereo partly specified)	/	14	-2	52*	1	4	18	/
NC(=O)C1CCN(c2oc(-c3ccccc3F)nc2S(=O)(=O)c2ccc(Cl)cc2)CC1	-3	/	2	-7	4	2	/	/
CCN(CC)S(=O)(=O)c1ccc(N2CCCC2)c(NS(=O)(=O)c2ccc(F)cc2)c1	/	1	1	5	-1	2	/	/
CC1(C)OC2C(CO)OC(n3cnc4c(=S)nc(N)[nH]c43)C2O1 (stereo unspecified)	/	/	0	/	/	/	/	/
CC(=O)Nc1cccc(OCC(=O)NS(=O)(=O)c2ccc(C)cc2)c1	-5	-2	0	-27	0	4	/	/
Cc1c(C(=O)N2CCN(c3ccc([N+](=O)[O-])cc3)CC2)oc2ccccc12	/	11	0	10	2	10	/	/

Source: PubChem BioAssay
